NTR1 ag: agonists of human NTR1, primary screen, imaging, U2OS cells, beta-arrestin-GFP, high content. Neurotensin receptor type 1 (Homo sapiens), P30989. activation, % at 20 µM. AID 493036, 2011. actives 0.17% (n = 330,000). NTR1-U2OS beta-arrestin-GFP spot imaging, agonist mode;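 active = activation at or above 40% of the spot to cytoplasm intensity ratio, with at least 20 cells analyzed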
GRK2 inh: compounds blocking aptamer binding on GRK2 – biochemical, human GRK2, bead flow cytometry, HTS, primary screen | Beta-adrenergic receptor kinase 1 (Homo sapiens), P25098 | FAM-aptamer displacement from GRK2 | inhibition of aptamer binding, % at 10 µM | actives 0.59% (n = 330,000) | AID 488847, 2010;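 active = inhibition of aptamer binding above 40%, roughly 3 SD of noise, on plates passing a quality check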;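 also: median bead fluorescence of bound FAM aptamer so fluorescent compounds give negative values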
Bfl-1 A1 inh: caspase 3/7 activation in MEF A1-2A-BIM cells, primary screen, A1 inhibitor project, cell-based, luminescence, HTS; Caspase-Glo 3/7 luminescence, 3 h; percent of clofoctol response, vehicle zero; caspase activation, % (test concentration not listed); actives 0.066% (n = 330,000);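 active = over half of replicate activation scores above 10%, or exactly half above 10 with the replicate mean above 10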
VLA-4 inh: inhibition in human VLA-4 binding assay, primary screen, VLA-4 allosteric modulator project, MLPCN library, flow cytometry, VLA-4 expressing cells. AID 2557, 2010. actives 0.2% (n = 330,000). ligand binding flow cytometry. inhibition, % (about 7 µM as worked out from the volumes in the protocol). Integrin alpha-4 (Homo sapiens), P13612; in the data active = inhibition above about 50%
Target sequence (P13612 whole entry, looked up): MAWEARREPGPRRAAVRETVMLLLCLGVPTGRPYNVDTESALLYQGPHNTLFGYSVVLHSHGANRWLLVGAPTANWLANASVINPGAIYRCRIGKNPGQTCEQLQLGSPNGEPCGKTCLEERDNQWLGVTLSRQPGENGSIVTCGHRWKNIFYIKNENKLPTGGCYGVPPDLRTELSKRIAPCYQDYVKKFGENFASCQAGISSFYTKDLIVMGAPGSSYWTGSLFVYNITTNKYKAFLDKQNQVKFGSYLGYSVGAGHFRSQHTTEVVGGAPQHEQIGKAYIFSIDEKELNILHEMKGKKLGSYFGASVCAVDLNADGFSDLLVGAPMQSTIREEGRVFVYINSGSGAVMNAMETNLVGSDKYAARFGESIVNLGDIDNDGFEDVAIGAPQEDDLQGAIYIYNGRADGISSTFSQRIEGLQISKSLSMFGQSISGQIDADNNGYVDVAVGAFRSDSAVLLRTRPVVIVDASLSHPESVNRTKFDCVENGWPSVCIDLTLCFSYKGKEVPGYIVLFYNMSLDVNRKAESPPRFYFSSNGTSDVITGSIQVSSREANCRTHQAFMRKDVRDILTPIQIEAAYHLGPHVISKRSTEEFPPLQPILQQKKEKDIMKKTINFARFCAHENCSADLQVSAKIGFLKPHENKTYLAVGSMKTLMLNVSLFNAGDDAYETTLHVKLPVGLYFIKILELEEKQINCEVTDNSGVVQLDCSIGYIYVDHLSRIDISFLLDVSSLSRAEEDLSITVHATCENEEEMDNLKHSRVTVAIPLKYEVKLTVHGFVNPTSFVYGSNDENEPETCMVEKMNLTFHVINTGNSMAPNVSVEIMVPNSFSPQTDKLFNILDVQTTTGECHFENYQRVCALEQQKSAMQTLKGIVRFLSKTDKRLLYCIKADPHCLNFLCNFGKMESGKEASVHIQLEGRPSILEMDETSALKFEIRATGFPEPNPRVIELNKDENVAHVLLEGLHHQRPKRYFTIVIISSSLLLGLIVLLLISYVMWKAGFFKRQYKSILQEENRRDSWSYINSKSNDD
B2AR ag: beta2AR agonists driving receptor internalization, primary screen, cell-based, FAP fluorogen, flow cytometry | Am2.2-beta2AR cells | response, % (test concentration not listed) | actives 0.43% (n = 340,000) | AID 504454, 2011;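 active = response above a set limit, near 3 SD of response in nonfluorescent compounds, cut at about 42% in these data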
GRK2 inh confirm: GRK2 aptamer-displacing inhibitors, retest, confirmation, biochemical, cherry pick 1, bead flow cytometry; shares compounds with GRK2 inh; bead-bound GRK2, FAM-aptamer displacement; aptamer displacement, % at 10 µM; actives 4% (n = 2,000); AID 504451, 2011;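 active = aptamer displacement above 40%, near three times the noise of non-fluorescent compounds, on plates passing quality checks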;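 also: negative values mostly reflect intrinsic compound fluorescence rather than true enhancement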
FAM quench CP1: quenches fluorescent RNA aptamer, GRK2 hit artifact; Carboxyfluorescein RNA aptamer on beads, flow cytometry quenching; hits give low values; 2,000 tested, under 10 active; fluorescence response (% of DMSO), % at 10 µM; shares compounds with GRK2 inh;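 active = compounds that quench the bead-bound fluorescent RNA probe, cutting fluorescence to under half of the solvent control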;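 also: counterscreen run without GRK2 so only probe quenching by compound is measured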
GRK2 CP2: GRK2 aptamer-displacing inhibitors, hit retest, confirmation, biochemical, cherry pick 2, bead flow cytometry | inhibition of aptamer binding, % at 10 µM | 360 tested, under 10 active | AID 504782, 2011 | bead-bound GRK2, FAM-aptamer displacement | shares compounds with GRK2 inh;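 active = inhibition of aptamer binding above 40%, about triple the noise seen with nonglowing compounds, on plates passing quality control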;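 also: negative values mostly come from compounds that fluoresce themselves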
FAM quench SP: quenches fluorescent RNA aptamer, GRK2 hit artifact; shares compounds with GRK2 inh; carboxyfluorescein RNA aptamer beads, flow cytometry quenching; hits give low values; fluorescence response vs DMSO, % at 10 µM; 360 tested, under 10 active; AID 588494;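 active = response vs DMSO under 50%, meaning signal dropped by over half, treated as fluorescence quencher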;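 also: labelled aptamer on streptavidin beads without GRK2 as a quench counter-screen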
Hits are given with their value; n = inactive; x = no result shown. Shown are actives, neighbours in structure and some others; about 1.3% of the full set was active somewhere.

SMILES	NTR1 ag	GRK2 inh	Bfl-1 A1 inh	VLA-4 inh	B2AR ag	GRK2 inh confirm	FAM quench CP1	others
COc1ccc(CNC(=O)Nc2cccs2)cc1OC	n	n	n	n	n	x	x
CC1CCN(c2ccc([N+](=O)[O-])cn2)CC1	n	55	n	n	n	x	x	GRK2 CP2=n;FAM quench SP=n
COc1ccc(OCC(CO)N2CCN(c3ccccc3)CC2)cc1 (stereo unspecified)	x	x	x	x	n	x	x
O=c1c2ccccc2nc(/C=C/c2cc(Br)ccc2O)n1CCCO	n	n	n	n	n	x	x
C=CCN(c1ccccc1)S(=O)(=O)c1cc2c(cc1C)NC(=O)CO2	n	n	n	n	n	x	x
CCc1ccc(CN(C)CC(=O)Nc2ccc(S(=O)(=O)N3CCOCC3)cc2)cc1	n	99	n	n	n	n	n
COc1ccc(-c2noc(N3CCC(C(=O)N(C)c4ccccc4)CC3)n2)cc1	n	n	n	n	n	x	x
Cc1cc(N2CCN(C)CC2)nc2ccc(NC(=O)CCC(=O)NCCCOC(C)C)cc12	n	93	n	n	n	n	n
COc1cc(C#N)ccc1OC(=O)C1CCN(C(=O)c2ccc(F)cc2)CC1	n	n	n	n	n	x	x
CC(Oc1cccc(Cl)c1)C(=O)Nc1ccc(N2CCOCC2)cc1N1CCOCC1 (stereo unspecified)	n	n	n	n	n	x	x
O=C(CCN1C(=O)C2CC=CCC2C1=O)Nc1cccc(S(=O)(=O)N2CCCCC2)c1 (stereo unspecified)	n	n	n	n	n	n	n
Cc1cc(C(=O)COC(=O)c2nccnc2N)c(C)n1C	n	n	n	n	n	x	x
COc1ccccc1CNC(=O)C1COc2ccccc2O1 (stereo unspecified)	n	52	n	n	n	n	n
CCOc1ccc(NC(=O)c2ccc(N3CC4CC(C3)c3cccc(=O)n3C4)c(N)c2)cc1 (stereo unspecified)	n	93	n	n	n	n	n
CCC(C)NC(=O)Cn1cnc2sc(C)cc2c1=O (stereo unspecified)	n	43	n	n	n	n	n
CC1CCCCC1NC(=O)c1cccc(NC2=NC3CS(=O)(=O)CC3S2)c1 (stereo unspecified)	n	n	x	n	n	x	x
CNC(=O)c1ccsc1NC(=O)CS(=O)(=O)c1ccccc1	n	n	n	n	n	x	x	GRK2 CP2=n;FAM quench SP=n
COc1cc2c3nnc(-c4ccccc4)c-3cn(Cc3ccc(F)cc3)c2cc1OC	n	n	n	n	n	x	x
Cc1ccc(N(CC(O)Cn2c3ccccc3c3ccccc32)S(C)(=O)=O)cc1 (stereo unspecified)	n	54	n	n	n	n	n
C(=N/n1c2ccccc2c2ccccc21)/c1ccco1	n	96	n	n	n	n	n
CC(C)CCN1C(=O)c2ccc(C(=O)NCc3ccccn3)cc2C1=O	n	n	n	n	n	x	x
Cc1ccc(Nc2ncc3c(=O)[nH][nH]c(=O)c3n2)cc1	x	x	x	x	n	x	x
CSCCC(NC(=O)c1ccccc1)C(=O)N1CCN(C(C)=O)CC1 (stereo unspecified)	n	n	n	n	n	x	x
Cc1ccc2[nH]c(CNC(=O)C3CCCCC3)cc2c1	n	60.0	n	n	n	n	n
C=CCN(CC=C)C(=O)c1ccc2nc(Cc3ccc(OC)c(OC)c3)oc2c1	n	41	n	n	n	n	n
SMILES	NTR1 ag	GRK2 inh	Bfl-1 A1 inh	VLA-4 inh	B2AR ag	GRK2 inh confirm	FAM quench CP1	others
CCOC(=O)CSc1nnc(CSc2nc3sc4c(c3c(=O)[nH]2)CCC4)n1C	n	67	n	n	n	n	n
CN(CC(=O)Nc1ccccc1Cl)C(=O)COC(=O)CCN1C(=O)C2CC=CCC2C1=O (stereo unspecified)	n	n	n	n	n	x	x
CCN(c1ccccc1C(=O)O)S(=O)(=O)c1cccc2nsnc12	n	n	n	n	n	x	x
O=C(CSc1nnc(CNC(=O)c2ccc(F)cc2)o1)NCc1ccc2c(c1)OCO2	n	n	n	n	n	x	x
COc1ccc(NC(=O)CSc2nncn2C)c([N+](=O)[O-])c1	n	51	n	n	n	n	n
COc1ccc(CCNC(=O)CN2C(=O)NC3(CCCCC3C)C2=O)cc1 (stereo unspecified)	n	n	n	n	n	x	x
COc1ccc(/C=N/Nc2ncc(Br)cn2)c(OC)c1	n	45	n	n	n	n	n
CC(=O)Nc1ccc2c(c1)nc(CCNC(=O)c1ccccc1)n2C	n	57	n	n	n	n	n
OC(CNC1CCCCCC1)COc1cccc2ccccc12 (stereo unspecified)	n	52.0	n	n	n	n	n
CC(C)NC(=O)NC(=O)CSc1nnc(COc2ccccc2Cl)o1	n	71.0	n	n	n	n	n
C/C=C/C=C/C(=O)N1CC2(CC(c3cccc(NC(=O)/C=C/C)c3)=NO2)C[C@@H]1C(N)=O (stereo partly specified)	n	n	n	n	n	x	x
CCCCc1ccc(NC(=S)NCc2cccc(OC)c2)cc1	n	n	n	n	n	x	x
Cc1ccc(-n2c(O)c(C=Nc3ccc4c(c3)OCO4)c3ccccc3c2=O)cc1C	n	n	n	n	n	x	x
CCN1CCN(CCCOc2ccc(-c3ccccc3)cc2)CC1	n	n	n	n	x	n	n
O=C(NNC(=S)Nc1ccccc1C(F)(F)F)c1ccc(Br)o1	n	42	n	n	n	n	n
Cn1cnnc1SCC(=O)Nc1ccccc1Oc1ccccc1	n	50	n	n	n	n	n
CC(Oc1ccccc1)c1ccnn1S(C)(=O)=O (stereo unspecified)	n	n	n	n	n	n	n
N#Cc1cccc(NC(=O)CNc2cccc(S(=O)(=O)N3CCCCC3)c2)c1	n	n	n	n	n	n	n

Assay outcomes from PubChem.
